# Data from PubChem BioAssay AID504848 (National Center for Advancing Translational Sciences (NCATS), 2011).
# The campaign covered roughly 2,300 compounds. About 1,400 (61%) were called active. Not shown: some 29% with an inconclusive outcome. Calls come from the whole dose curve; as a rule, active = well fitted inhibition curve with a large enough effect; inconclusive = small, poorly fitted or top-dose-only effect, or effect the other way; inactive = no such curve, though single readings can be large or run the other way. The set was probably picked from earlier hits. This is one part of the list.
# Assay: Confirmation screen for delayed death inhibitors of the malarial parasite plastid, 96 hour incubation; note: nearly all actives have a fitted effect of over 60% in size
# Settings: P. falciparum luciferase growth in erythrocytes; series mostly up to 28.7 µM; activity change, negative = inhibition: at the top concentration
# Procedure, shortened: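 Erythrocytes infected with luciferase-expressing P. falciparum (2% hematocrit, 0.1% parasitemia final) in RPMI 1640 with 0.5% Albumax, exposed to compounds 96 h at 37 C, 5% CO2. Growth inhibition read as decreased luciferase luminescence.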
# % is set by controls: 0 for no effect and ±100 for the full control effect; potency is the fitted concentration of half-maximal effect.
SMILES,Potency,"activity change, negative = inhibition"
COc1cc(CN2CCN(S(=O)(=O)c3ccccc3)CC2)cc(OC)c1OC,2.24 µM (active),–
O=C(CN1C2=NCCCN2c2ccccc21)c1ccc2c(c1)OCO2,7.08 µM (active),–
C#CCOCCOCCOCCNc1nc(N2CCN(C(=O)Cn3cc(CC(C)O)nn3)CC2)nc(N2CCN(C(=O)[C@H](C)n3cc(CCCN=C(N)N)nn3)CC2)n1 (stereo not given in full),15.8 µM (active),–
CCNc1nc(NCC)n2c(SCC(=O)Nc3ccccc3F)nnc2n1,11.2 µM (active),–
C/C(CC(=O)NC1CCCCC1)=N\NC(=O)COc1ccc(C)cc1Br,15.8 µM (active),–
ClC(/C=N/n1cnnc1)=C/c1ccccc1,10 µM (active),–
Cc1oc(-c2ccccc2Cl)nc1Cn1cccc1C1=NC(c2ccccc2)CO1 (stereo not given),12.6 µM (active),–
COc1ccccc1-c1cc(C(=O)N/N=C/c2sccc2C)c2ccccc2n1,3.55 µM (active),–
CCCOc1cc(NCc2ccccc2)c2ncn(C(C)C)c2c1,2.82 µM (active),–
CC(C)C[C@@H](NC(=O)[C@H](Cc1ccccc1)NC(=O)c1cnccn1)B(O)O,0.178 µM (active),–
COc1ccc(-c2nc3c(c(=O)c4ccccc4n3C)c(=O)n2Cc2ccccc2)cc1,7.08 µM (active),–
C#CCOCCOCCOCCNc1nc(N2CCN(C(=O)Cn3cc(CC(C)O)nn3)CC2)nc(N2CCN(C(=O)[C@H]([C@@H](C)CC)n3cc(CCCN=C(N)N)nn3)CC2)n1 (stereo not given in full),1 µM (active),–
Cc1c(CN2CCC(CO)(CCOc3ccccc3)CC2)[nH]c2ccc(Cl)cc12,5.62 µM (active),–
Clc1cccc(Cl)c1C[n+]1ccc2ccccc2c1,1.26 µM (active),–
CCOC(=O)c1ccc(Nc2nc(=O)c3cccnc3s2)cc1,–,4.59% (inactive)
CC(C)(C)NC(=O)CSc1nnc(-c2ccccc2)c(-c2ccccc2)n1,14.1 µM (active),–
O=C(Nc1cccc([N+](=O)[O-])c1)c1ccc2nsnc2c1,–,3.84% (inactive)
Cc1cc(Cl)cc(C)c1OCCn1ccnc1,11.2 µM (active),–
CN1CCN(c2ccccc2NC(=O)c2cccc(OCc3ccccc3)c2)CC1,1.78 µM (active),–
CCCCc1nc2cc(C(=O)N3CCN(c4nc(C)cnc4C)CC3)ccc2o1,10 µM (active),–

SMILES,Potency,"activity change, negative = inhibition"
O=C(CNC(=O)c1cccc(S(=O)(=O)N2CCc3ccccc32)c1)Nc1ccc(F)c(F)c1F,11.2 µM (active),–
COc1ccc(S(=O)(=O)N2CCC(C(=O)Nc3ccccc3N3CCCCC3)CC2)cc1OC,7.94 µM (active),–
O=C(CCN1C(=O)/C(=C/c2ccccc2)SC1=S)NCCc1ccc(O)cc1,–,14.2% (inactive)
CCc1nnc(NC(=O)CSc2ncnc3c2cnn3-c2ccc(OC)cc2)s1,12.6 µM (active),–
O=C(N[C@@H](Cc1ccccc1)C(=O)CCl)OCc1ccccc1,–,-4.29% (inactive)
CCOc1ccc(CNC(=O)c2cc3oc4ccccc4c3n2C)cc1,–,12.8% (inactive)
CCN(CC(=O)Nc1c(F)cccc1F)C(=O)c1ccc(S(=O)(=O)NCc2ccco2)cc1,–,-12.1% (inactive)
COc1ccccc1-c1cc(C(=O)N/N=C/c2ccc(C)o2)c2ccccc2n1,–,-20.2% (inactive)
O=C(COc1cccc2ccccc12)Nc1ccc(Cl)cc1C(=O)O,–,2.28% (inactive)
COc1ccc(CN(CCC(c2ccccc2)c2ccco2)C(=O)c2ccco2)cc1 (stereo not given),8.91 µM (active),–
CCN1C(=O)c2ccccc2Sc2ccc(C(=O)NCCCN3CCCCC3)cc21,10 µM (active),–
Cc1sc(NC(=O)c2c(F)cccc2F)nc1-c1ccccc1,–,6.15% (inactive)
CC(=O)c1ccc[n+](CC(=O)NC(C)c2ccccc2)c1 (stereo not given),4.47 µM (active),–
CCc1nnc(NC(=O)CSc2nc3cccnc3n2C2CCCCC2)s1,–,-93.7% (inactive)
COc1ccc(C2CC(=O)C3=C(C2)Nc2ccccc2NC3c2coc3ccccc3c2=O)cc1OC (stereo not given),1.12 µM (active),–
CCOc1ccccc1NC(=O)/C(C#N)=C/c1cccnc1,12.6 µM (active),–
CCOc1ccc(NC(=O)C[n+]2ccc(N(C)C)cc2)cc1,0.501 µM (active),–
O=C(C=C=Nc1ccccc1)C(=O)N=C=Cc1ccccc1,7.94 µM (active),–
Cc1cccc(NC(=S)/N=C(\N)Nc2nc(C)c3ccccc3n2)c1,12.6 µM (active),–
COc1ccc(CN2CCN(C(=O)CCC(=O)Nc3nnc(C4CCCCC4)s3)CC2)cc1F,10 µM (active),–

SMILES,Potency,"activity change, negative = inhibition"
Cc1ccc(-n2c(SCC(=O)Nc3ncc(Cl)cc3Cl)nc3ccccc32)cc1,11.2 µM (active),–
O=S1(=O)C=C(Sc2nnc(-c3ccccc3)o2)c2ccccc21,14.1 µM (active),–
COc1ccc(/C=C2\N=C(SC)N(c3ccccc3OC)C2=O)cc1,12.6 µM (active),–
CN(C)S(=O)(=O)c1ccc(NCC2COc3ccccc3O2)c([N+](=O)[O-])c1 (stereo not given),12.6 µM (active),–
CCC1=C/C(=C/c2sc3ccccc3[n+]2CC)CC(C)(C)C1,0.355 µM (active),–
Cc1cccc(NC(=O)[C@H](Cc2c[nH]c3ccccc23)NC(=O)[C@@H]2Cc3ccccc3CN2)c1,10 µM (active),–
O=C(CSc1c2c(nc3ccccc13)CCCC2)NCc1ccco1,–,-8% (inactive)
CC(C)C(=O)NCCSc1c[nH]c2ccccc12,3.98 µM (active),–
CCOC(=O)C1CCCN(Cc2ccc(OCc3ccccc3)c(OC)c2)C1 (stereo not given),10 µM (active),–
COc1ccc(C(=O)/C=C/c2ccc(OC)c(O)c2)c(F)c1,11.2 µM (active),–
Cc1ccc(CN2CCC(n3nccc3NC(=O)c3ccccc3C)CC2)o1,12.6 µM (active),–
CC(C)C(=O)N1CCN(c2ccc(NC(=O)c3ccco3)cc2Cl)CC1,6.31 µM (active),–
Cc1c(Cl)ccc2c(C(=O)O)cc(-c3ccccc3)nc12,–,8.29% (inactive)
Oc1cccc2ccc(/C=C/c3ccccc3Br)nc12,2.24 µM (active),–
Cc1ccccc1C(=O)Nc1ccc2c(c1)CCCN2C(=O)c1cccs1,12.6 µM (active),–
O=C(c1ccco1)N1CCN(C(=O)C2CCCc3c2[nH]c2ccc(Cl)cc32)CC1 (stereo not given),12.6 µM (active),–
Cc1c(Cc2ccccc2)c(=O)oc2cc(OC(C)C(=O)NCC3CCC(C(=O)O)CC3)c(Cl)cc12 (stereo not given),10 µM (active),–
O=C(Cn1c(=O)c(=O)n(Cc2ccccc2)c2ccc(Cl)cc21)Nc1cccc(F)c1,12.6 µM (active),–
Cc1csc(NC(=O)Cc2coc3cc(C)c(C(C)C)cc23)n1,12.6 µM (active),–
CC(=O)Nc1cccc(Oc2ncnc3scc(-c4ccc(C(C)C)cc4)c23)c1,6.31 µM (active),–
